SARS PLpro yeast = inhibitors of SARS-CoV papain-like protease in yeast; Potency, µM (top dose mostly 32.9 µM), for the others: top-dose activity, positive = growth rescue, most hits filed as activators; actives 0.19% (n = 330,000); S. cerevisiae expressing SARS-CoV PLpro, growth rescue; calls by dose curve; note: potency is the fitted concentration of half-maximal effect; 0% is about no effect; nearly all actives have a fitted effect of over 55% in size
Cycloheximide cs = counter-screen hit for Shiga toxin inhibitors, cycloheximide; cell reporter, cycloheximide protein synthesis inhibition counterscreen; max response, %; actives 12% (n = 300,000); in the data active = max response mostly above about 13%, no sharp cut-off; inactive = mostly below about 14%; note: read at 38.3 µM for the half of the compounds with a filed dose; 0% is about no effect
AMA1-RON2 inh = AMA1-RON2 (P. falciparum) interaction inhibition; Potency, µM (top dose mostly 58.2 µM), without a hit: at the highest dose activity change, negative = inhibition, actives largely listed as inhibitors; AlphaScreen AMA1-biotinylated RON2 peptide binding; actives 0.2% (n = 360,000);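 note: potency is the fitted concentration of half-maximal effect; 0% = vehicle wells and -100% = peptide control; nearly all actives have a fitted effect of over 45% in size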
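AMA1 (3D7) with his tag at 25 nM final met compounds first, then biotinylated RON2 peptide at 25 nM; detection used donor plus acceptor beads, 10 µg/mL apiece, read by AlphaScreen after 30 min at room temperature.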
Pf growth 48h = inhibits P. falciparum growth in the first generation, 48 h. P. falciparum luciferase growth in erythrocytes, 48 h. Potency, µM (top dose mostly 28.7 µM), for the others: top-dose activity change, negative = inhibition, hits mostly inhibitors. actives 5.9% (n = 310,000); note: potency is the fitted concentration of half-maximal effect; % is set by controls: 0 for no effect and ±100 for the full control effect
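Parasite viability was followed by luminescence of a genomically integrated firefly luciferase. Cultures held 0.1% parasitemia at 2% hematocrit (final), incubated under 5% CO2 at 37 C.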
Pf growth 96h = inhibits malaria parasite growth, 96 h; Potency, µM (series often up to 28.7 µM), for inactives: at the highest dose activity change, negative = inhibition, most hits filed as inhibitors; P. falciparum luciferase reporter growth, 96 h; AID 504834; actives 6.9% (n = 320,000); note: potency is the fitted concentration of half-maximal effect; % is set by controls: 0 for no effect and ±100 for the full control effect
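Infected RBCs, 2% Hct / 0.05% parasitemia final; luciferase-reporter P. falciparum; cpd 96 h, 37 C, 5% CO2; luciferase detection reagent; luminescence.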
Shiga toxin inh = Shiga toxin inhibition. Vero cells, Shiga toxin protein synthesis inhibition reporter. inhibition, % at 38.7 µM. actives 9.2% (n = 290,000). AID 2315; in the data active = inhibition mostly above about 28%, no sharp cut-off; inactive = mostly below about 43%; note: 0% is about no effect
* marks the source's active call; other numbers are inactive results; ? = inconclusive; . = not tested or not shown. A selection: hits, their analogues and other compounds. The true share with any hit is near 19%. Unless noted, calls come from the whole dose curve; as a rule, active = well fitted curve in the direction sought with a large enough effect; inconclusive = small, poorly fitted or top-dose-only effect, or another doubt; inactive = no such curve, though single readings can be large; an effect the other way counts as inactive or inconclusive.

SMILES	SARS PLpro yeast	Cycloheximide cs	AMA1-RON2 inh	Pf growth 48h	Pf growth 96h	Shiga toxin inh
N=c1n(CC(=O)c2ccc([N+](=O)[O-])cc2)c2ccccc2n1Cc1ccc(Cl)cc1	4%	-4	-9%	?	?	10
CC12C(=O)N(c3ccccc3C(=O)O)C(=O)C1C1C=CC2C1 (configuration not stated)	-3%	8	-7%	-1%	7%	-10
COc1ccc(OCCCSc2ncccn2)cc1	-3%	39*	3%	136%	?	104*
CC(NC(=O)c1ccco1)C(=O)OC(C)C(=O)NCc1ccccc1 (configuration not stated)	0%	3	-3%	16%	-1%	-4
O=NC1=C(c2c(O)[nH]c3ccccc23)CCCC1	15%	11	4%	-2%	-1%	-2
Cc1ccc2[nH]c(-c3ccccc3)cc(=O)c2c1	-3%	30*	-1%	?	?	49
Cc1onc(-c2c(Cl)cccc2Cl)c1COC(=O)c1ccc(Cl)cc1	-1%	2	8%	?	13µM*	-16
CCN(CC)c1ccc(/C=N/OCC(=O)Nc2cccc(C)c2)cc1	-1%	7	?	20%	38%	28
O=Nc1ccc(NOC(=O)c2ccccc2)cc1	28%	44*	11%	62%	6%	47*
O=C(CCc1nnc(CCC2CCCCC2)o1)NCCc1ccccn1	-1%	-1	19%	1%	13%	-2
CN1C(=O)C2ON(c3ccccc3)C(c3cccs3)C2C1=O (configuration not stated)	3%	-3	1%	5%	9.3µM*	-8
CCN(CC)C(=O)c1ccc(S(=O)(=O)c2ccccc2)cc1	3%	-4	0%	-15%	-15%	-5
CCCCn1c(N)c(N(CC(C)C)C(=O)C2CCCO2)c(=O)[nH]c1=O (configuration not stated)	0%	.	5%	0%	17%	.
COc1ccc(-n2c(COc3ccc4ccccc4c3)nnc2SCC(=O)NCc2ccco2)cc1	-3%	31	-28%	10µM*	.	58
C[C@H](CO)N1C[C@H](C)[C@@H](CN(C)C(=O)Nc2ccc3c(c2)OCO3)Oc2c(NC(=O)Nc3ccc(C(F)(F)F)cc3)cccc2C1=O	-9%	.	-11%	.	.	.
CCCCNC(=S)Nc1cccc2cnccc12	-1%	-3	-6%	8%	-11%	-6
CCN(CC)C(CNS(=O)(=O)c1ccc(Cl)cc1)c1ccccc1 (configuration not stated)	1%	-2	4%	1%	?	14
O=C1CCC(c2ccccc2)=NN1Cc1c(F)cccc1Cl	-2%	-3	12%	0%	?	-17
Cc1cc(NC(=O)CCC2CCCC2)no1	-1%	28*	0%	48%	0%	36
CCOc1ccccc1NS(=O)(=O)N(C)C	-3%	-3	2%	.	13µM*	-19
CCN(CC)S(=O)(=O)c1ccc(N2CCCCC2)c(NC(=O)C2=COCCO2)c1	1%	.	-8%	1.9µM*	1.5µM*	.
CCc1ccc(CNC(=O)C2CC(=O)N(C3CCCC3)C2)cc1 (configuration not stated)	14%	-7	-2%	-14%	2.6µM*	-9
CN(C(=O)c1cccc(NC(=O)Cc2ccc(NC(=O)C3CCN(C(=O)C4CC4)CC3)cc2)c1)C1CCCC1	.	.	-1%	.	.	.
CN(C)S(=O)(=O)c1cccc(C(=O)NC2CCSc3ccccc32)c1 (configuration not stated)	-1%	-1	-5%	?	12µM*	-12
O=S(=O)(NCCc1ccc2c(c1)OCCO2)c1cccs1	-3%	19*	5%	-3%	39%	16
SMILES	SARS PLpro yeast	Cycloheximide cs	AMA1-RON2 inh	Pf growth 48h	Pf growth 96h	Shiga toxin inh
CCN(CC)C(=O)Cn1cc(/C=C2\C(=O)NC(=O)N(c3ccccc3F)C2=O)c2ccccc21	2%	8.5*	-3%	1%	?	33
CCc1ccc(C(=O)NNC(=O)C2CC(=O)N(c3ccc4c(c3)OCCO4)C2)cc1 (configuration not stated)	-1%	.	73%	-30%	-57%	.
O=S(=O)(c1ccc2c(c1)OCCO2)N1CCN(S(=O)(=O)c2cc(F)c(F)cc2F)CC1	.	-9	.	.	.	-11
CCC(Sc1nc2sc(C(=O)OC)c(C)c2c(=O)n1N)C(=O)NCC1CCCO1 (configuration not stated)	6%	-2	15%	?	4.7µM*	-1
O=C(N/N=C/c1ccc(Br)cc1)c1ccc(Br)o1	-20%	51*	6%	39%	36%	65*
Cc1ccc(C)c(C(=O)Cn2c(NCCO)nc3ccccc32)c1	0%	-4	-8%	.	17%	-7
O=C(/C(=C/c1ccc(Cl)cc1)c1nc2ccccc2[nH]1)c1ccccc1	-38%	37*	65%	2.9µM*	2.3µM*	41*
C/C(=N\NC(=O)c1ccccc1-n1cccc1)C1CC1	-14%	-3	25%	23%	72%	-4
CC1CCN(CC(O)COC2CC(C)CCC2C(C)C)CC1 (configuration not stated)	-1%	-3	-3%	12µM*	?	18
COc1cccc2cc(C(=O)NC3CC4CCC3C4)oc12 (configuration not stated)	-16%	14*	-4%	?	5%	21
Cc1cc(C(F)(F)F)n(-c2ccc(N)cc2)n1	1%	-6	3%	9%	-2%	25
CCCCOc1ccc(-c2nnn(C(C)(C)C(=O)OC)n2)cc1	-9%	32*	16%	16%	.	57*
COc1ccc(S(=O)(=O)NC2CC3CCC2C3)cc1 (configuration not stated)	-15%	-1	-4%	8%	8.3µM*	.
COc1ccc(NC2=NCC(C)S2)cc1 (configuration not stated)	-1%	17*	4%	21%	45%	18
Cc1ccc(-c2nnc(SCC(=O)NCC3CCCO3)nc2-c2ccc(C)cc2)cc1 (configuration not stated)	9%	.	-17%	15µM*	?	.
Cc1ccc(NC(=O)c2ccc([N+](=O)[O-])o2)cc1C	-33%	41*	5%	?	36%	108*
CCN(CC)S(=O)(=O)c1ccc(N2CCOCC2)c(NC(=S)NC(=O)c2ccco2)c1	0%	1	34%	2.6µM*	1.5µM*	-14
COc1ccc(/C=N/N=C(\N)c2nonc2N)cc1OC	-2%	31*	5%	140%	?	108*
COCCNC(=O)COc1ccc(C)cc1C	14%	12	3%	.	45%	37
CCN(CC)CCN(C)C(=O)CCc1nnc(-c2ccc(C)s2)o1	0%	22*	1%	50%	?	34*
CCOC(=O)C1CCN(C(=O)CNC(=O)Cn2c(C)cc3ccccc3c2=O)CC1	-1%	-5	-2%	3%	3.3µM*	-3

Source: PubChem BioAssay
